In ChEMBL document CHEMBL1157539, “Thousands of chemical starting points for antimalarial lead identification” (Nature, 2010):
“And” between values parts separate entries of the source, which are not always exact repeats. Equal values may be shown once.

How the values were obtained:
Assay type in all cases: functional
Plasmodium falciparum [1] = test: GSK_TCMDC: Inhibition of Plasmodium falciparum 3D7 in whole red blood cells, using parasite LDH activity as an index of growth. Test compounds present at 2uM
Plasmodium falciparum [2] = test: GSK_TCMDC: Inhibition of Plasmodium falciparum Dd2 in whole red blood cells, using parasite LDH activity as an index of growth. Test compounds present at 2uM
HepG2 = test: GSK_TCMDC: Percent inhibition of human HepG2 cell line. Test compounds present at 10uM.

Structure (SMILES)	Inhibition (Plasmodium falciparum [1])	Inhibition (Plasmodium falciparum [2])	Inhibition (HepG2)
COc1ccc(C(=O)N2CCC3(CC2)C(=O)N(CC(=O)NCC2CCCCC2)CN3c2ccccc2)cc1	100%	99%	18%
C[C@@H](CC1CCCCC1)OC(=O)N(C)[C@H]1CCN(C#N)C1	84%	62%	4%
C[C@H](N[C@H]1CCCc2c1[nH]c1ccc(Br)cc21)c1ccccc1.Cl	96%	95%	58%
COc1ccc(NC(=O)NC2CCN(c3ccnc4ccccc34)C2)cc1.O=C(O)C(F)(F)F (configuration not stated)	94%	0%	3%
Cc1[nH]c2cc(F)ccc2c(=O)c1Cc1ccc(Cl)cc1.Cc1[nH]c2cccc(F)c2c(=O)c1Cc1ccc(Cl)cc1	94% and 93%	92% and 94%	7% and 6%
CCCC(C)n1ccc2c3c(N)nc(N)nc3ccc21 (configuration not stated)	94%	91%	70%
Nc1ncc(-c2ccc(F)cc2)c2ccc(-c3cccc(F)c3)cc12	99%	89%	34%
COc1cc(Nc2nc(N)n(C(=O)c3ccc4c(c3)OCO4)n2)cc(OC)c1OC	90%	40%	60%
N=C(Nc1cccc(Cc2ccccc2)n1)Nc1ncccn1	90%	34%	51%
Nc1nc(N)c2nc(C3CC=CCC3)c(N)nc2n1 (configuration not stated)	95%	0%	67%
COCCn1ccc2c3c(N)nc(N)nc3ccc21	93%	29%	43%
COc1ccccc1Cn1ccnc1SCC(=O)Nc1cc(C(F)(F)F)ccc1Cl	96%	97%	12%
O=C(NCCCN1CCN(c2cccc(Cl)c2)CC1)c1ccc(-c2nc3cc(Cl)c(Cl)cc3[nH]2)cc1	98%	95%	3%
O=C(COc1ccc(Cl)c(Cl)c1)NCCCCCN1CCCN(C(=O)Nc2ccc(Cl)c(Cl)c2)CC1.O=C(O)C(F)(F)F	93%	7%	29%
CCNc1cc(C(=O)N[C@@H](Cc2ccccc2)[C@H](O)CNCc2cccc(-c3cncnc3)c2)cc(N2CCCC2=O)c1.O=C(O)C(F)(F)F	97%	96%	5%
Cc1cccc2nc(-c3cccc(-c4cccc(NC(=O)c5cccnc5Cl)c4)c3)[nH]c12	97%	32%	0%
CCOc1ccc(C2CCN(CCN3CCC(NC(=O)c4ccc(-c5ccc(C(F)(F)F)cc5)cc4)CC3)CC2)c(OCC2CC2)c1	99%	65%	13%
CCCCC1(c2ccc(F)cc2)NC(=O)N(CC(=O)c2cc(C)n(Cc3ccco3)c2C)C1=O (configuration not stated)	82%	28%	6%
COc1cc(C(=O)N2CCN(C(C)C)CC2)ccc1CN(C)CCCCN1CCN(c2cccc(Cl)c2Cl)CC1.Cl	100%	98%	79%
COc1ccc(CNCc2ccc(-c3ccc(-c4nc5ccccc5[nH]4)cc3)cc2)cc1.O=C(O)C(F)(F)F	100%	89%	63%
O=C(CCc1nc2c(cnn2-c2ccccc2)c(=O)[nH]1)NC1CCSc2ccccc21 (configuration not stated)	95%	52%	10%
CCOc1ccc(-c2nonc2NC(=O)CC(C)C)cc1OCC	92%	37%	0%
CC(=O)Nc1cccc(CNc2cc(C)nc(Nc3ccc(C)cc3)n2)c1	82%	23%	18%
O=C(Nc1ccc(OC2CCN(Cc3ccc(F)cc3)CC2)c(Cl)c1)c1ccsc1.O=C(O)C(F)(F)F	94%	90%	5%
COc1cc2nc(N3CCC(C(N)=O)CC3)nc(NCc3ccccc3)c2cc1OC	100%	23%	23%
COc1nc2c(N3CCN(CCNCc4ccc5c(n4)NC(=O)CS5)CC3)ccnc2cc1F	100%	96%	18%
CCCN1CCN(CCCCNc2c3ccccc3nc3ccccc23)CC1.Cl	100%	0%	34%
COc1ccc2nc3cc(Cl)ccc3c(Nc3ccc(O)c(CN4CC5CCC(CC5)C4)c3)c2c1.Cl	100%	100%	17%
CN1CCN(CCCN(Cc2cccc(-c3ccc(CNCc4ccc5c(c4)OCO5)cc3)c2)C(=O)Nc2ccccc2)CC1.O=C(O)C(F)(F)F	98%	69%	39%
